PubChem BioAssay AID1159580 (chemical genetic matrix, 2015)
About 2,000 (36%) of roughly 5,500 compounds were called active. Roughly 18% stayed inconclusive and do not appear here. No stated cut-off is given here; in the data, active means normalized growth mostly below about 0.91 (no sharp cut-off); inconclusive means no clear call, values can overlap the other calls; inactive means mostly above about 0.92. This is one part of the list.

Experiment: chemical genetic growth profiling, strain panel (AID 1159580);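 further: tested at 20 µM; growth read once vehicle control cultures reached saturation at 30 °C; 1 = growth at the plate median or of vehicle wells; lower values mean less growth of the strain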
Conditions: S. cerevisiae deletion strains, growth OD
[1] = locus YHR030C, strain SLT2, active compounds read low

Measured: normalized growth

O=C1NCCN=C(c2ccccc2)c2ccccc21
inactive: locus YAL013W, strain DEP1, active compounds read low 0.999 | locus YBR229C, strain ROT2, active compounds read low 1 | locus YCL061C, strain MRC1, active compounds read low 0.99 | locus YDL101C, strain DUN1, active compounds read low 0.984 | locus YDL134C, strain PPH21, active compounds read low 1.01 | locus YDR150W, strain NUM1, active compounds read low 0.911 | locus YEL061C, strain CIN8, active compounds read low 0.995 | locus YGR078C, strain PAC10, active compounds read low 0.99 | [1] 1.03 | locus YHR087W, strain rtc3, active compounds read low 0.999 | locus YJL187C, strain SWE1, active compounds read low 0.997 | locus YJR043C, strain POL32, active compounds read low 0.995 | locus YJR075W, strain HOC1, active compounds read low 1.01 | locus YLR039C, strain RIC1, active compounds read low 0.985 | locus YLR058C, strain SHM2 (second series), active compounds read low 0.998 | locus YLR085C, strain ARP6, active compounds read low 1.01 | locus YLR262C, strain YPT6, active compounds read low 0.968 | locus YML094W, strain GIM5, active compounds read low 0.98 | locus YMR219W, strain ESC1, active compounds read low 0.999 | locus YMR263W, strain SAP30, active compounds read low 0.973 | locus YMR307W, strain GAS1, active compounds read low 0.994 | locus YNL153C, strain GIM3, active compounds read low 0.99 | locus YNL298W, strain CLA4 (second series), active compounds read low 1.01 | locus YNL322C, strain KRE1, active compounds read low 0.994 | locus YNR030W, strain Alg12, active compounds read low 1 | locus YOL006C, strain TOP1, active compounds read low 1 | locus YPL055C, strain LGE1, active compounds read low 0.956 | locus YPL241C, strain CIN2, active compounds read low 0.976 | locus YPR135W, strain CTF4, active compounds read low 1.01

CC(=O)c1ccc[nH]1
inactive: locus YAL021C, strain ccr4, active compounds read low 1.01 | locus YAL026C, strain drs2, active compounds read low 1 | locus YAL030W, strain snc1, active compounds read low 0.997 | locus YBL061C, strain skt5, active compounds read low 0.996 | locus YBR009C, strain hhf1, active compounds read low 1.02 | locus YBR023C, strain chs3, active compounds read low 0.998 | locus YBR171W, strain sec66, active compounds read low 1.01 | locus YBR231C, strain swc5, active compounds read low 1 | locus YBR279W, strain paf1, active compounds read low 1.01 | locus YCL011C, strain gbp2, active compounds read low 1 | locus YCL016C, strain dcc1, active compounds read low 0.997 | locus YCL069W, strain vba3, active compounds read low 1 | locus YCR088W, strain abp1, active compounds read low 1.01 | locus YDL005C, strain med2, active compounds read low 0.99 | locus YDL040C, strain nat1, active compounds read low 0.998 | locus YDR001C, strain nth1, active compounds read low 1 | locus YDR069C, strain doa4, active compounds read low 1.01 | locus YDR137W, strain rgp1, active compounds read low 0.98 | locus YDR159W, strain sac3, active compounds read low 0.975 | locus YDR195W, strain ref2 0.979 | locus YDR297W, strain sur2, active compounds read low 1.01 | locus YDR334W, strain swr1, active compounds read low 0.995 | locus YDR335W, strain msn5, active compounds read low 0.993 | locus YDR392W, strain spt3, active compounds read low 1.01 | locus YEL003W, strain gim4, active compounds read low 0.998 | locus YEL037C, strain rad23, active compounds read low 1 | locus YEL061C, strain CIN8 (second series), active compounds read low 1.01 | locus YER015W, strain faa2, active compounds read low 1 | locus YER016W, strain bim1, active compounds read low 0.995 | locus YER111C, strain swi4, active compounds read low 0.994 | locus YER155C, strain BEM2 (second series), active compounds read low 0.994 | locus YFR010W, strain ubp6, active compounds read low 1 | locus YGL167C, strain pmr1, active compounds read low 0.988 | locus YGL173C, strain kem1, active compounds read low 0.998 | locus YGL227W, strain vid30, active compounds read low 0.996 | locus YGL240W, strain doc1, active compounds read low 1 | locus YGL253W, strain hxk2, active compounds read low 1 | locus YHR013C, strain ard1, active compounds read low 1.01 | locus YHR027C, strain rpn1, active compounds read low 0.991 | [1] 1 | locus YHR079C, strain IRE1, active compounds read low 0.992 | locus YHR142W, strain chs7, active compounds read low 1 | locus YJL092W, strain hpr5, active compounds read low 0.992 | locus YJL095W, strain BCK1 (second series), active compounds read low 0.988 | locus YJL095W, strain BCK1, active compounds read low 0.988 | locus YJL115W, strain asf1, active compounds read low 0.993 | locus YJL129C, strain trk1, active compounds read low 0.988 | locus YJL154C, strain vps35, active compounds read low 0.996 | locus YJL164C, strain tpk1, active compounds read low 1.01 | locus YJL166W, strain qcr8, active compounds read low 1.01 | locus YJR066W, strain TOR1, active compounds read low 0.942 | locus YKL160W, strain elf1, active compounds read low 1 | locus YKR026C, strain gcn3, active compounds read low 0.998 | locus YKR091W, strain srl3, active compounds read low 0.999 | locus YLL001W, strain dnm1, active compounds read low 1.01 | locus YLL026W, active compounds read low 1 | locus YLL041C, strain sdh2, active compounds read low 1 | locus YLR027C, strain aat2, active compounds read low 1 | locus YLR113W, strain HOG1, active compounds read low 1 | locus YLR221C, strain rsa3, active compounds read low 1.01 | locus YLR258W, strain gsy2, active compounds read low 1.01 | locus YLR262C, strain YPT6 (second series), active compounds read low 1.03 | locus YLR320W, strain mms22, active compounds read low 1 | locus YLR342W, strain FKS1, active compounds read low 0.999 | locus YLR357W, strain rsc2, active compounds read low 0.971 | locus YLR370C, strain arc18, active compounds read low 0.994 | locus YLR384C, strain iki3, active compounds read low 0.997 | locus YML120C, strain ndi1, active compounds read low 1.01 | locus YMR058W, strain fet3, active compounds read low 0.997 | locus YMR125W, strain sto1, active compounds read low 0.997 | locus YMR129W, active compounds read low 0.996 | locus YMR205C, strain PFK2, active compounds read low 1.01 | locus YMR231W, strain pep5, active compounds read low 1 | locus YNL071W, strain lat1, active compounds read low 1 | locus YNL183C, strain NPR1, active compounds read low 0.902 | locus YNL209W, strain ssb2, active compounds read low 1.01 | locus YNL248C, strain rpa49, active compounds read low 0.98 | locus YNL322C, strain KRE1 (second series), active compounds read low 0.986 | locus YNR049C, strain mso1, active compounds read low 1.01 | locus YOR001W, strain rrp6, active compounds read low 1 | locus YOR070C, strain gyp1, active compounds read low 1.01 | locus YOR080W, strain dia2, active compounds read low 1 | locus YOR083W, strain WHI5, active compounds read low 1 | locus YOR106W, strain vam3, active compounds read low 0.985 | locus YOR231W, strain MKK1, active compounds read low 1.02 | locus YOR265W, strain rbl2, active compounds read low 1.02 | locus YOR270C, strain vph1, active compounds read low 1.01 | locus YOR290C, strain snf2, active compounds read low 0.992 | locus YPL051W, strain arl3, active compounds read low 1.02 | locus YPL078C, strain atp4, active compounds read low 1.01 | locus YPL106C, strain sse1, active compounds read low 0.978 | locus YPL240C, strain hsp82, active compounds read low 0.994 | locus YPL256C, strain CLN2, active compounds read low 0.99
